For experiment [1], the system named is TRPC4 beta (transient receptor potential cation channel C4), mouse. Put plainly: TRPC4 cation channel opening, retest – cell-based, Fluo4 calcium, HEK293 TRPC4beta/mu-opioid, duplicates, 10 µM, confirmation (AID 2426;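 active = fluorescence ratio normalized to control raised more than 50% in primary screen plus both repeat runs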;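 as to activation: percent rise of integrated ratio over buffer wells lacking compound which define 0%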). To be noted: Fluo4 calcium fluorescence, at 10 µM; stronger effect = higher value.
Experiment [2] has as its system transient receptor potential cation channel C4 beta (TRPC4), mouse. Description: TRPC4 cation channel opening, second retest – cell-based, second round, Fluo4, HEK293 TRPC4beta/mu-opioid, 1 µM, confirmation (AID 2461;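 active = primary screen active and over 50% activation in each of two duplicate runs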;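 as to activation: 0% = wells without test compound as baseline of integrated fluorescence ratio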). To be noted: Fluo4 calcium fluorescence, at 1 µM; stronger effect = higher value.
Experiment [3] deals with TRPC4 (transient receptor potential cation channel C4 beta), mouse. Description: potentiation of DAMGO EC20 TRPC4 response – cell-based, second round, Fluo-4, HEK293 TRPC4beta/mu-opioid, 1 µM, confirmation (AID 2554;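 active = primary screen hit whose fluorescence ratio, in both repeats, exceeds the weak agonist control mean by 3 SD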). To be noted: DAMGO EC20, Fluo-4 calcium flux, at 1 µM; stronger effect = higher value. (In general: Calcium assays in cells follow changes in intracellular calcium, usually with a dye or a luminescent sensor.)

The subject of experiment [4] is TRPC4 beta (transient receptor potential cation channel C4), mouse. Description: potentiation of DAMGO EC20 TRPC4 response – cell-based, Fluo-4, HEK293 TRPC4beta/mu-opioid, confirmation (AID 2555;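 active = primary screen hit whose calcium fluorescence ratio, in both repeats, exceeds the weak agonist control mean by 3 SD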). To be noted: DAMGO EC20, Fluo-4 calcium flux, at 10 µM; stronger effect = higher value.
Experiment [5] deals with Short transient receptor potential channel 4 (Mus musculus) (UniProt Q9QUQ5). Put plainly: blockers of DAMGO-evoked TRPC4 calcium flux – cell-based, Fluo4, HEK293 TRPC4beta/mu-opioid, confirmation (AID 2636;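 active = calcium signal cut by more than 3 SD below the full-agonist control yet still positive, in both repeats and the earlier primary screen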). To be noted: at 10 µM; stronger effect = higher value.
Short transient receptor potential channel 4 (Mus musculus), sequence (Q9QUQ5 whole entry, looked up): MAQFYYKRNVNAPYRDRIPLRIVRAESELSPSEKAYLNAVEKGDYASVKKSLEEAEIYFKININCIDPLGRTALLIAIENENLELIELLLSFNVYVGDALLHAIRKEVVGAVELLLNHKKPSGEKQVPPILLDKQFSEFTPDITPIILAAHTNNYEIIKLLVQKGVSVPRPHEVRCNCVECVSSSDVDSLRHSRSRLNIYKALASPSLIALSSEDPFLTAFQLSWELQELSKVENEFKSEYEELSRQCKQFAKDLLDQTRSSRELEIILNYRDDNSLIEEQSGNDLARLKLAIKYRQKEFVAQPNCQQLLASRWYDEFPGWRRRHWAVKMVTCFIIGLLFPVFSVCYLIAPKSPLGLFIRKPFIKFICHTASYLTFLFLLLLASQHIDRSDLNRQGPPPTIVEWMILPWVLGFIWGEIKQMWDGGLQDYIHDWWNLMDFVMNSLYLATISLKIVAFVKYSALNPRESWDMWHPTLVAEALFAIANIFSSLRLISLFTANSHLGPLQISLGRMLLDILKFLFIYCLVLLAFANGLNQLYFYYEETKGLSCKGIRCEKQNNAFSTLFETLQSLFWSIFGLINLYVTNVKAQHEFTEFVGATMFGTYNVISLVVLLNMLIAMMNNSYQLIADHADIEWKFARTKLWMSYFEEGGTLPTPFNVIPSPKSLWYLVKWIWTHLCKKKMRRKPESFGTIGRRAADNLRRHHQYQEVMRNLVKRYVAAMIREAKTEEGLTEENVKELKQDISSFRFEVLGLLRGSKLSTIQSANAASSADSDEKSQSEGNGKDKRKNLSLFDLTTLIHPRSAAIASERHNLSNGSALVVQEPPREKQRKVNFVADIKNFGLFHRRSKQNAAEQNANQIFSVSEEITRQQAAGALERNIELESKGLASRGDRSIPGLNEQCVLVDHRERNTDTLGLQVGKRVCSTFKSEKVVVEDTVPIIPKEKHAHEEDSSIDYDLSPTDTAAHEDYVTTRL
The target is the same in experiment [6]. Put plainly: blockers of DAMGO-evoked TRPC4 calcium flux – cell-based, second round, Fluo4, HEK293 TRPC4beta/mu-opioid, 1 µM, confirmation (AID 2637;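 active = calcium signal ratio cut to more than 3 SD under the fully stimulated control mean yet still positive, in both repeats and the primary screen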). The conditions noted are these: at 1 µM; stronger effect = higher value.
For experiment [7] the target is unchanged. Put plainly: potentiation of DAMGO-evoked TRPC4 calcium signal – cell-based, HEK293 TRPC4/mu-opioid, Fluo-4 calcium, EC20 DAMGO, dose response (AID 434941;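 active = earlier screen potentiator hit that boosts the TRPC4 ion channel at some dose, with a dose response; inactive = no potentiation, no dose response, or not a prior hit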;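 also: calcium entry triggered by an EC20 dose of DAMGO at the co-expressed mu-opioid receptor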).
For experiment [8] the target is unchanged. Put plainly: block of DAMGO-driven TRPC4 calcium entry – cell-based, HEK293 TRPC4/mu-opioid, Fluo-4 calcium, dose response (AID 434942;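 active = primary screen inhibitor hit that blocks the TRPC4 channel at some tested dose, yielding a dose curve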).
Experiment [9] has as its target Short transient receptor potential channel 6 (Mus musculus) (UniProt Q61143). Put plainly: TRPC6 blockade by TRPC4 inhibitor hits – cell-based, HEK293, membrane potential dye, duplicate, selectivity assay for TRPC4 inhibitor project, confirmation (AID 434948;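 active = active in primary screen and both duplicates, each dropping signal beyond three positive-control SD with fluorescence still positive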). To be noted: HEK293 TRPC6, membrane potential dye fluorescence, at 10 µM, stimulated with maximal-effect acetylcholine; stronger effect = higher value.

Experiment [10] has the same target. Description: TRPC6 opening by TRPC4 activator hits – cell-based, HEK293, membrane potential dye, duplicate, selectivity assay for TRPC4 activator project, confirmation (AID 434950;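 active = membrane potential signal rise above negative control mean plus 3 SD in both duplicates, also active in the earlier TRPC4 screen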;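 as to activation: 0% = buffer only wells and 100% = acetylcholine maximal-effect wells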). The conditions noted are these: HEK293 TRPC6, membrane potential fluorescence, at 10 µM; activation: stronger effect = higher value; outcome: activation.
The target is the same in experiment [11]. Put plainly: positive modulators of mouse TRPC6 channel – HEK293 cells, membrane potential dye, duplicate, selectivity assay for TRPC4 potentiator project, confirmation (AID 434952). To be noted: HEK293 TRPC6, membrane potential dye fluorescence, at 10 µM, maximal acetylcholine added after compound; stronger effect = higher value.
Experiment [12] addresses Short transient receptor potential channel 4 (Mus musculus) (UniProt Q9QUQ5). Put plainly: calcium flux activators in TRPC4/5HT1a cells, counter-screen for TRPC4 activator project, cell-based, second counter screen, HEK293 TRPC4/5HT1a, Fluo-4 (AID 434977;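 active = calcium signal rise above buffer-control mean plus 5 SD in both duplicates, and also a hit in the primary screen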;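 as to activation: plate controls were assay buffer for no effect and maximal serotonin response for full effect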). The conditions noted are these: Fluo-4 calcium flux, at 10 µM; stronger effect = higher value.
Experiment [13] is described as follows: serotonin-gated TRPC4 signal block – cell-based, second counter screen, HEK293 TRPC4/5HT1a, Fluo-4, counter-screen for TRPC4 inhibitor project, confirmation (AID 434978;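 active = primary screen active whose calcium signal fell more than 3 SD beyond the full-serotonin control mean in both duplicate plates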;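 also: serotonin given first at submaximal then at maximal dose after compound preincubation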). The conditions noted are these: Fluo-4 calcium flux, at 10 µM, serotonin added to trigger calcium flux; stronger effect = higher value.
In experiment [14] the test system is TRPC4 (mouse), co-expressed with 5HT1a in HEK293. Description: enhancement of serotonin-evoked TRPC4 response – cell-based, second counter screen, HEK293 TRPC4/5HT1a, Fluo-4, counter-screen for TRPC4 potentiator project, confirmation (AID 434979;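 active = signal rise over 3 SD above mean of control wells given weak agonist, in both repeats and first screen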). The conditions noted are these: Fluo-4 calcium flux, at 10 µM, serotonin added at its EC20 dose; stronger effect = higher value.

A short description of experiment [15]: nonspecific calcium rise without TRPC4 – cell-based, HEK293 mu-opioid receptor line, counter-screen for TRPC4 activator project, confirmation (AID 449723;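 active = hit in primary screen, with calcium signal over 5 SD above buffer well mean in both duplicates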;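 also: counter screen cells carry the mu-opioid receptor alone and lack TRPC4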). The conditions noted are these: HEK293 mu-opioid cells, Fluo-4 calcium fluorescence, at 10 µM; stronger effect = higher value. On the technique in general: The purpose of a counterscreen is to sort out artefacts and off-target activity.

The nature of experiment [16]: nonspecific potentiation of DAMGO calcium response – cell-based, HEK293 mu-opioid receptor line, counter-screen for TRPC4 allosteric potentiator project, confirmation (AID 449724;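 active = calcium signal rise more than 3 SD above the low-dose agonist control mean, in both duplicate plates and the primary screen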;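 also: HEK293 cells carrying mu-opioid receptor only with no TRPC4 channel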). The conditions noted are these: HEK293 mu-opioid receptor cells, Fluo-4 calcium flux, at 10 µM, compound added before EC20 DAMGO stimulus; stronger effect = higher value.

For part of these data: Measured potencies and affinities stand elsewhere. Active and inactive are the calls of the source.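 The calls were made as follows, unless noted: active = compound raising the membrane signal above positive-control mean plus 3 SD in both repeats, and a primary screen hit; inactive = the rest.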

Short transient receptor potential channel 6 (Mus musculus), sequence (Q61143 whole entry, looked up): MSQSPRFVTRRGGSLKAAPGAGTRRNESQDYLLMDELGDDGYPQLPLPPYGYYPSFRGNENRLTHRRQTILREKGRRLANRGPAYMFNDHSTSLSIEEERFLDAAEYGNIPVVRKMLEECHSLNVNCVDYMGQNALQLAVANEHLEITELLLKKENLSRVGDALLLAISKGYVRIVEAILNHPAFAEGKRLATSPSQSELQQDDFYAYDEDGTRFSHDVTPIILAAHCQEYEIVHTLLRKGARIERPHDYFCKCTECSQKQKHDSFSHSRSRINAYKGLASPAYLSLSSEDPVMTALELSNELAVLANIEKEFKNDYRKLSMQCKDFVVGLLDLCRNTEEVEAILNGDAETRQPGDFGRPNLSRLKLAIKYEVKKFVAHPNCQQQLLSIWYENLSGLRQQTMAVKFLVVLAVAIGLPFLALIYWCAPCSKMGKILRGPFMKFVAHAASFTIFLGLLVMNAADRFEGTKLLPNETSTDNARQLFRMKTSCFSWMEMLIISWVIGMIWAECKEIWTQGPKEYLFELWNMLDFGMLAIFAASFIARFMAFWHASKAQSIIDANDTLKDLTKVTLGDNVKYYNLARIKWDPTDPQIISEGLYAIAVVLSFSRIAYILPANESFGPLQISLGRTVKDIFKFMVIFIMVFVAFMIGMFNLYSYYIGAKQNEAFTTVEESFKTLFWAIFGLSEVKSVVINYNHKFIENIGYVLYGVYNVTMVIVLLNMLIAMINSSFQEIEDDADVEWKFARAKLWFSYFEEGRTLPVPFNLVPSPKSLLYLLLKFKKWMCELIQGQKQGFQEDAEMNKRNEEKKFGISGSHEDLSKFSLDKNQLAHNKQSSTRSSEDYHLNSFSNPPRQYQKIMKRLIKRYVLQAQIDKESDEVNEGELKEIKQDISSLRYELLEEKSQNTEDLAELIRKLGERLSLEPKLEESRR

`COc1ccccc1C(=O)NNC(=S)NC(=O)c1cccs1`: the results for the activation in experiment [1], in [12] and in experiment [15] were 74% (active), 59.6% (active) and 13.9% (active), respectively. Further, the result in experiment [2], in [3], in experiment [4], in [5], in [6] and in experiment [7] was inactive. Further, the result in experiment [8], in [9], in experiment [10], in experiment [11], in [13] and in experiment [14] was inactive. Besides, the outcome in experiment [16] was inactive.
Regarding `COc1ccccc1CCC(=O)Nc1cc(S(=O)(=O)N2CCCCC2)ccc1N1CCN(C)CC1`, the activation in experiment [1] is 153% (active); in [2], 67% (active); in [12], 32.8% (active). Moreover, the outcome in [3], in experiment [4], in experiment [5], in [6], in experiment [7] and in experiment [8] was inactive. Besides, the molecule was called inactive in [9], in experiment [10], in [11], in experiment [13], in experiment [14] and in experiment [15]. Further, the outcome in [16] was inactive.
For `COc1cc(C(=O)NC(=S)NNC(=O)[C@H]2C[C@@H]2c2ccccc2)cc(OC)c1OC`, the activation in experiment [1] was 59% (active); in [10], 34% (active); in experiment [12], 63.3% (active); in experiment [15], 13.1% (active). The result in experiment [2], in [3], in experiment [4], in experiment [5], in experiment [6] and in experiment [7] was inactive. Moreover, the outcome in [8], in [9], in experiment [11], in [13], in [14] and in experiment [16] was inactive.
Regarding `CCN1CCN(c2ccc(S(=O)(=O)N3CCCCC3)cc2NC(=O)c2cccc(C)c2[N+](=O)[O-])CC1`, the activation in experiment [1] is 143% (active); in experiment [12], 40.7% (active). Further, the outcome in experiment [2], in experiment [3], in experiment [4], in [5], in experiment [6] and in [7] was inactive. In addition, the result in experiment [8], in experiment [9], in [10], in experiment [11], in experiment [13] and in experiment [14] was inactive. For the same molecule, the result in experiment [15] and in experiment [16] was inactive.
As for `Cc1cc(OCCCn2ccnc2)cc(C)c1Cl`, the activation was 67% (active) in [1], 47.5% (active) in [10] and 15.8% (active) in [12]. Moreover, the result in [2], in experiment [3], in experiment [4], in experiment [5], in experiment [6] and in experiment [7] was inactive. Also, the outcome in experiment [8], in experiment [9], in experiment [11], in [13], in [14] and in experiment [15] was inactive. Moreover, in experiment [16], the outcome was inactive.
Turning to `CN(C)CCCN(C(=O)c1ccc(S(=O)(=O)N2CCCCCC2)cc1)c1nc2ccc(F)cc2s1`, the results for the activation in experiment [1], in experiment [12] and in experiment [15] were 278% (active), 44.3% (active) and 27.1% (active), respectively. Also, the outcome in experiment [2], in experiment [3], in [4], in experiment [5], in experiment [6] and in [7] was inactive. Also, the outcome in [8], in [9], in experiment [10], in [11], in experiment [13] and in experiment [14] was inactive. Also, the outcome in experiment [16] was inactive.
Consider `CC(=O)Nc1ccc(CN2CCCC(C(=O)c3ccc(C(F)(F)F)cc3)C2)cc1` (stereo not given), for which the activation in experiment [1] is 358% (active); in [2] it was 86% (active); in experiment [10], 37.5% (active); in experiment [12], 40.5% (active). Moreover, the result in [3], in experiment [4], in [5], in experiment [6], in experiment [7] and in experiment [8] was inactive. Further, the result in [9], in experiment [11], in experiment [13], in experiment [14], in experiment [15] and in experiment [16] was inactive.
As for `O=C(C1CCCN(Cc2ccccc2)C1)N1CCc2ccccc2C1` (stereo not given), the activation in experiment [1] was 105% (active); in experiment [2], 94% (active); in experiment [10], 71% (active); in [12] it was 40.5% (active). In addition, the outcome in [3], in experiment [4], in experiment [5], in experiment [6], in [7] and in experiment [8] was inactive. The molecule was called inactive in experiment [9], in experiment [11], in experiment [13], in experiment [14], in experiment [15] and in [16].
`CN(C)C(CNc1ncnc2sc3c(c12)CCCC3)c1ccco1` (stereo not given): the activation in experiment [1] was 110% (active). The outcome in [2], in [3], in [4], in [5], in experiment [6] and in experiment [7] was inactive. In addition, the result in experiment [8], in [9], in experiment [10], in experiment [11], in experiment [12] and in [13] was inactive. The result in [14], in [15] and in [16] was inactive.
As to `COc1ccc(-n2cc(CNCCc3ncc(C)[nH]3)c(-c3ccccc3Cl)n2)cc1`, the activation was 214% (active) in experiment [1] and 30% (active) in experiment [10]. Besides, the result in experiment [2], in experiment [3], in experiment [4], in experiment [5], in experiment [6] and in experiment [7] was inactive. The outcome in experiment [8], in experiment [9], in experiment [11], in [12], in experiment [13] and in experiment [14] was inactive. For the same molecule, the result in experiment [15] and in experiment [16] was inactive.
In the case of `CCOc1ccccc1CN1CCNC(=O)C1CC(=O)N(C)CCc1ccccn1` (stereo not given), the activation in experiment [1] was 235% (active); in experiment [2], 76% (active); in experiment [10], 27% (active); in experiment [12], 72.6% (active). Besides, the result in [3], in [4], in experiment [5], in experiment [6], in [7] and in experiment [8] was inactive. The molecule was classed as inactive in [9], in [11], in [13], in experiment [14], in [15] and in [16].
As to `O=C(c1sc2ccccc2c1Cl)N(Cc1cccs1)C1CCS(=O)(=O)C1` (stereo not given), the activation in experiment [1] is 265% (active); in [2] it was 79% (active); in [10], 35% (active); in [12] it was 12% (active). In addition, the result in [3], in [4], in experiment [5], in [6], in [7] and in experiment [8] was inactive. The call in experiment [9], in experiment [11], in experiment [13], in [14], in experiment [15] and in [16] was inactive.
`CCOC(=O)C1(Cc2cccc(F)c2)CCN(Cc2cnc(C)s2)CC1`: the outcome in experiment [1], in experiment [2], in experiment [3], in experiment [4], in experiment [5] and in experiment [6] was inactive. Also, the result in [7], in experiment [8], in experiment [9], in [11], in [12] and in experiment [13] was inactive. The outcome in experiment [14], in experiment [15] and in experiment [16] was inactive. Moreover, the activation in [10] was 44% (active).
As for `CCOC(=O)C1(CCc2ccccc2)CCN(Cc2c(O)cccc2OC)CC1`, the activation in [1] is 83% (active); in experiment [10], 92.5% (active). In addition, the outcome in [2], in [3], in experiment [4], in [5], in [6] and in [7] was inactive. The result in experiment [8], in experiment [9], in [11], in experiment [12], in experiment [13] and in experiment [14] was inactive. Also, the outcome in experiment [15] and in [16] was inactive.
Regarding `Cn1c(-c2cccc3ccccc23)n[nH]c1=S`, the activation in [1] is 117% (active); in experiment [2], 97% (active); in experiment [12], 30.5% (active). The result in [3], in experiment [4], in experiment [5], in [6], in [7] and in experiment [8] was inactive. Also, the result in [9], in [10], in experiment [11], in experiment [13], in experiment [14] and in experiment [15] was inactive. For the same molecule, the result in experiment [16] was inactive.

(Values after PubChem BioAssay.)
